# Bim-Bfl-1: disrupts Bim binding to human Bfl-1; inhibition, % at 10 µM; Q16548; 0.12% of 190,000 active; AID 1008; Bead-based flow cytometry, Bim-Bfl-1 binding inhibition;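 also: 0% = wells without compound plus tracer and 100% = blocker peptide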
# Target sequence (Q16548 whole entry, looked up): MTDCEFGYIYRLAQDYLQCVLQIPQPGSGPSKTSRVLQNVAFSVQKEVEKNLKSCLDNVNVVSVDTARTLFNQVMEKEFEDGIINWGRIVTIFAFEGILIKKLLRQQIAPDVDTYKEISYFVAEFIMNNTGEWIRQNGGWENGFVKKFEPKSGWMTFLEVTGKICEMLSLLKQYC
# Bcl-XL Bim block: disrupts Bim peptide binding to human Bcl-XL; Q07817; bead flow cytometry, fluorescence; inhibition, % at 10 µM; 0.04% of 190,000 active
# Bim-Bcl-2: disrupts Bim peptide binding to human Bcl-2; Bead-based flow cytometry, Bim peptide-Bcl-2 binding; 0.06% of 190,000 active; inhibition, % at 10 µM; AID 950; in the data active = inhibition above about 40%;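 also: 0% = no compound wells with probe peptide and 100% = reference peptide inhibitor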
# Target sequence (P10415 whole entry, looked up): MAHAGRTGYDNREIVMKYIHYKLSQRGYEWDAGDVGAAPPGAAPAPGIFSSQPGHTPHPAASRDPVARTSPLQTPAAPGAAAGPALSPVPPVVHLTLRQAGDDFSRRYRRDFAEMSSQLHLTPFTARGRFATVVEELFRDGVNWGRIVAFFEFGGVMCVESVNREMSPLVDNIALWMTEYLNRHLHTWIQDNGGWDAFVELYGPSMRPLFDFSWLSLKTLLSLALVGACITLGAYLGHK
# Bim-Bcl-B: inhibitors of Bim-Bcl-B interaction, human; Q9HD36; bead-based flow cytometry, Bim peptide-Bcl-B binding; inhibition, % at 10 µM; 0.073% of 190,000 active; AID 951;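 also: 0% = tracer peptide without compound and 100% = reference inhibitor peptide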
# Target sequence (Q9HD36 whole entry, looked up): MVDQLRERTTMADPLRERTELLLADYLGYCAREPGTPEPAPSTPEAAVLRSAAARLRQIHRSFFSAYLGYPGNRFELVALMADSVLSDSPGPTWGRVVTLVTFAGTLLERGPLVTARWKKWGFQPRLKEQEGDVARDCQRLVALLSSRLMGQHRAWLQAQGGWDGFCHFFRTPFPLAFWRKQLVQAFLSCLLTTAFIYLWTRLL
# BCLXL inh: Bcl-xL (human) inhibition. 0.7% of 320,000 active. GST-Bcl-xL / FITC-Bim BH3 peptide fluorescence polarization. inhibition, % at 10.9 µM;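 active = inhibition above the mean of all tested compounds plus 3 SD, cutoff set per campaign, cut at about 30% in these data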;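 also: 0% = DMSO wells and 100% = unlabeled Bim-BH3 peptide competitor; inhibitors lower millipolarization by displacing the labeled peptide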
# Bcl-W Bim block: disrupts Bim peptide binding to human Bcl-W | AID 952 | bead-based flow cytometry | 0.02% of 190,000 active | Q92843 | inhibition, % at 10 µM;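 also: 0% = bound tracer without compound and 100% = peptide blocker; higher means less fluorescent Bim peptide bound to Bcl-W beads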
# * hit, by the source's call; . = no result shown; + = active, no number. Shown are actives, neighbours in structure and some others; about 0.81% of the full set was active somewhere. Rule as the data show it, unless noted: active = inhibition above about 40%.
SMILES,Bim-Bfl-1,Bcl-XL Bim block,Bim-Bcl-2,Bim-Bcl-B,BCLXL inh,Bcl-W Bim block
CC(C)(C)C1=CC(=O)C(=O)C(C(C)(C)C)=C1,56.0*,0.0,18.0,2.0,17.1,9.0
COc1ccc(NC(=O)COC(=O)c2ccc(OC)c(S(=O)(=O)N3CCCC3)c2)cc1OC,.,.,.,.,4.8,.
CN1c2ccccc2C(C)(C)C12C=Nc1c(ccc3ccccc13)O2 (configuration not stated),-1.0,-2.0,-1.0,-1.0,33.9*,0.0
COC(=O)C1CN(C(=O)COc2ccccc2)c2ccccc2O1 (configuration not stated),.,.,.,.,2.7,.
CCSCc1nnc(SCC(=O)Nc2nc(C)cs2)n1C,5.0,-9.0,-2.0,0.0,0.1,-5.0
Clc1ccc2[nH]c(-c3ccccc3)cc2c1,-17.0,-9.0,-9.0,-10.0,+,0.0
CC(=O)Oc1ccc(C(=O)Nc2cccnc2)cc1,.,.,.,.,4.6,.
COC(=O)c1ccc(N/N=C/c2cc([N+](=O)[O-])cc(OC)c2O)cc1,-7.0,-6.0,-3.0,-5.0,35.7*,-3.0
Cc1cc(NC(=O)COC(=O)C2=COCCO2)c([N+](=O)[O-])cc1C,-5.0,0.0,-2.0,-8.0,42.3*,0.0
Cn1c(=O)c(NC2CCCCC2)c2c3c(cccc31)C(=O)c1ccccc1-2,4.0,5.0,3.0,-17.0,.,6.0
CC1Sc2ccc(S(=O)(=O)N3CCC(C(=O)N(C)Cc4ccccc4)CC3)cc2NC1=O (configuration not stated),.,.,.,.,0.3,.
CN(c1cccc(Cl)c1)S(=O)(=O)c1cccc(C(=O)NN2CCOCC2)c1,.,.,.,.,6.2,.
COc1ccc(NC(=O)c2ccc(OC)c(S(=O)(=O)N3CCCCC3C)c2)cn1 (configuration not stated),.,.,.,.,51.0*,.
CCCCn1c(N)c(N(CC(C)C)C(=O)CCC2CCCCC2)c(=O)[nH]c1=O,.,.,.,.,2.4,.
CCN(CC)C(=O)CSc1nc2c(sc(=S)n2-c2ccccc2)c(=O)n1Cc1ccco1,0.0,-7.0,-8.0,-20.0,50.2*,-6.0
Cc1ccc(N(CC(=O)NCc2ccccc2)C(=O)CCC(=O)Nc2ccccn2)cc1,.,.,.,.,-1.8,.
CCOc1ccc2[nH]c(C)c(CN3CCCCCC3)c(=O)c2c1,.,.,.,.,-3.6,.
Fc1ccc(Br)cc1C1C=C(c2cccnc2)Nc2ncnn21 (configuration not stated),-12.0,-6.0,-5.0,-8.0,36.8*,-4.0
COC(=O)C1=C(CSc2nc3c(cc2C#N)CN(C)CC3)OC(N)=C(C#N)C1c1ccccc1F (configuration not stated),8.0,-6.0,2.0,-15.0,85.7*,-9.0
Cc1ccc(C(=O)OCC(=O)NC(=O)c2ccc(C(C)(C)C)cc2)c(O)c1,.,.,.,.,62.0*,.
CCOC(=O)C1=C(CC)OC(N)=C(C#N)C1c1ccc(OC)cc1OC (configuration not stated),7.0,1.0,5.0,7.0,6.0,17.0
CCOc1ccc(/C=C2\SC(=S)N(N3C(=O)C4CC4C3=O)C2=O)cc1 (configuration not stated),4.0,0.0,-1.0,-1.0,9.8,1.0
COc1ccc(NC(=O)CCc2nnc3ccc(N4CCN(c5cccc(OC)c5)CC4)nn23)cc1,.,.,.,.,-0.9,.
O=C(NC(Cc1ccccc1)C(=O)O)/C(=C/c1ccccc1)NC(=O)c1ccco1 (configuration not stated),.,.,.,.,4.3,.
O=C(Nc1nc2c(s1)CN(Cc1ccccc1)CC2)c1cccc(S(=O)(=O)N2CCc3ccccc32)c1,-2.0,0.0,-3.0,-4.0,54.6*,0.0
SMILES,Bim-Bfl-1,Bcl-XL Bim block,Bim-Bcl-2,Bim-Bcl-B,BCLXL inh,Bcl-W Bim block
Cc1cccc(NC(=O)CCS(=O)(=O)c2cc3c(cc2Cl)NC(=O)CO3)c1,.,.,.,.,4.0,.
O=C(O)Cn1c2c(c3ccccc31)CCCC2,3.0,-2.0,15.0,-1.0,39.4*,0.0
Cn1c(NCCc2ccccc2)cc(=O)n(C)c1=O,-9.0,-4.0,-5.0,-9.0,2.5,-2.0
CCCn1c(SCC(=O)NC2CCC(C)CC2)n[nH]c1=O (configuration not stated),.,.,.,.,40.9*,.
Cc1cc(C)n(C(=O)COc2ccccc2[N+](=O)[O-])n1,.,.,.,.,-2.0,.
COCCC(=O)N1CCC(n2nccc2NC(=O)c2ccccc2C)CC1,.,.,.,.,6.5,.
CC(=O)N1CCN(C(=O)c2ccc(-n3c(C)ccc3C)cc2)CC1,7.0,10.0,17.0,41.0*,7.3,6.0
Nc1c(C(=O)Nc2nccs2)sc2nc(-c3cccs3)cc(C(F)(F)F)c12,-2.0,-4.0,-4.0,-6.0,31.4*,-2.0
O=C(N/N=C/c1ccccn1)c1ccc(Cl)c(Cl)c1,.,.,.,.,3.3,.
O=C(NC12CC3CC(CC(C3)C1)C2)c1cnccn1,-4.0,0.0,-4.0,-2.0,42.3*,-1.0
COc1ccc(-n2c(C)c3c(OC)cccc(=O)c3c2C)cc1,-7.0,0.0,-4.0,-5.0,8.7,0.0
Cc1ccc(CC(=O)OC(C)C(=O)NC2CCCCC2C)cc1C (configuration not stated),.,.,.,.,0.6,.
Cc1nn(-c2ccccc2)nc1CNC(=O)C1CC1,.,.,.,.,2.4,.
CN1C(=O)c2ccccc2NC(=O)[C@]12O[C@@H]2c1cccc(O)c1,.,.,.,.,61.5*,.
COc1ccc(/C=C2\CCCc3c2nc2ccccc2c3C(=O)O)cc1OC,.,.,.,.,144.9*,.
CCOc1cccc(=O)c2c(C)n(-c3ccc(C(=O)O)cc3)c(C)c12,-6.0,-4.0,-1.0,-3.0,59.1*,-1.0
O=C(OCCOc1cccc(Cl)c1)c1cc(S(=O)(=O)N2CCOCC2)ccc1F,.,.,.,.,1.2,.
CC1C2C(c3ccccc3)N(C)C(=O)N(C)C2N(C)C(=O)N1C (configuration not stated),-7.0,-2.0,-2.0,-4.0,55.2*,0.0
COc1ccc(N(CCC(=O)Nc2ccccc2F)S(=O)(=O)c2ccc(C)cc2C)cc1,.,.,.,.,2.1,.
O=C(O)c1ccccc1C(=O)N1CCN(c2ccccc2)CC1,-11.0,1.0,-4.0,-8.0,2.8,-1.0
COc1cc(/C=C2\CCCc3c2nc2ccccc2c3C(=O)O)cc([N+](=O)[O-])c1O,.,.,.,.,16.5,.
Cc1ccc(Sc2cc(C(=O)NCCN(C)C)c3ccccc3n2)cc1,.,.,.,.,-0.2,.
CC1(C)CC(=O)C(C=Nc2cccnc2/N=C/C2=C(O)CC(C)(C)CC2=O)=C(O)C1,3.0,-4.0,-2.0,0.0,58.1*,-6.0
CC(C)OC(=O)c1c2c(n3ccccc13)C(=O)c1ccccc1C2=O,9.0,9.0,7.0,-11.0,88.9*,3.0
Cc1c(C(=O)c2ccc(F)cc2F)c2ccccn2c1CCC#N,.,.,.,.,100.5*,.
Cc1ccc(NC2=C(Cl)C(=O)c3ccccc3C2=O)cc1,20.0,26.0,9.0,16.0,4.7,17.0
O=C(Cc1ccccc1)NNc1c2ccccc2nc2ccccc12,-2.0,-2.0,0.0,0.0,-2.0,-1.0
N#CC1=C(N)C(C#N)(C#N)[C@H](c2ccoc2)[C@H]2CN(Cc3ccccc3)CC=C12,0.0,0.0,-1.0,-2.0,114.1*,0.0

# Screening results deposited in PubChem by several laboratories.
